We go through 10 compounds from PubChem BioAssay (Tox21).

The target of assay [1] is Aryl hydrocarbon receptor (Homo sapiens) (UniProt P35869). Nature of the assay: qHTS assay to identify small molecule that activate the aryl hydrocarbon receptor (AhR) signaling pathway (AID 743085).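 For activation: HG2L7.5c1 human HepG2 liver cells with stably integrated DRE-driven firefly reporter; series mostly up to about 70 µM.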 Note: nearly all actives have a fitted effect of over 15% in size. Note: potency is the fitted concentration of half-maximal effect. Summed up:
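HepG2 cells (HG2L7.5c1) stably carrying a firefly luciferase reporter driven by 20 dioxin responsive elements were exposed to compound for 24 h at 37C after a 5 h settling period; luminescence rise (ONE-Glo) indicated activation.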

A short description of assay [2]: qHTS assay to identify small molecule that activate the aryl hydrocarbon receptor (AhR) signaling pathway - cell viability counter screen (AID 743086).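 Note: HepG2 liver cells carrying the AhR DRE luciferase reporter; series mostly up to about 70 µM; nearly all actives have a fitted effect of over 45% in size.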 The essentials:
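Cytotoxicity counter screen: CellTiter-Fluor signal (30 min, 37 C) in 4000 HepG2 cells/well carrying the DRE-luciferase reporter, following 24 h compound exposure at 37 C.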
On the technique in general: Quantitative high-throughput screening tests each substance at several concentrations.

The target in assay [3] is Peroxisome proliferator-activated receptor gamma (Homo sapiens) (UniProt P37231). As to the kind of experiment: qHTS assay to identify small molecule agonists of the peroxisome proliferator-activated receptor gamma (PPARg) signaling pathway (AID 743094; active = well fitted activation curve with a large enough effect in the signal ratio in the repeat runs, not every such curve was filed as active; the % refers to the signal ratio). The essentials: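 Reporter activation was scored by fluorescence of cleaved LiveBLAzer B/G substrate (1 h, room temperature) in PPARg-bla HEK293H cells previously treated 17 h at 37C with DMSO-dissolved compounds.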
Sequence of Peroxisome proliferator-activated receptor gamma (Homo sapiens) (P37231 whole entry, looked up): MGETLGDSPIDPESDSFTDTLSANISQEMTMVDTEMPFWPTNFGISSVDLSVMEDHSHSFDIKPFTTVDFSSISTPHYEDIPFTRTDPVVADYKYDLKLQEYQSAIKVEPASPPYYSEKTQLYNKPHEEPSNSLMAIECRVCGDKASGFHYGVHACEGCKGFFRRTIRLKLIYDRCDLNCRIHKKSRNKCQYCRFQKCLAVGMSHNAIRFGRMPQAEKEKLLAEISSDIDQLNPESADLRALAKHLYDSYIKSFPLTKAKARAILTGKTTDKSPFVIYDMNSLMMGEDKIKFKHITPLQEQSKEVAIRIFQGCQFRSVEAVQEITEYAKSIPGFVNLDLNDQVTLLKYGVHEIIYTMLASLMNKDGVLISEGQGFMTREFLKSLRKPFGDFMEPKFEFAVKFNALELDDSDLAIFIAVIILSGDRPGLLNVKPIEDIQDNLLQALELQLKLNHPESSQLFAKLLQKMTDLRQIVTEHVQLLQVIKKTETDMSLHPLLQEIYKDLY

Assay [4] in a line: qHTS assay to identify small molecule antagonists of the peroxisome proliferator-activated receptor gamma (PPARg) signaling pathway - cell viability counter screen (AID 743194). Note: nearly all actives have a fitted effect of over 55% in size. The conditions noted are these: Potency: co-treated with 50 nM rosiglitazone. The essentials:
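Viability was measured as CellTiter-Glo luminescence in GeneBLAzer PPARg UAS-bla HEK293H cells. These cells had been exposed 17 h at 37 C to compounds together with rosiglitazone at 50 nM final, with the beta-lactamase readout taken in the same wells.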

The nature of assay [5]: qHTS assay for small molecule activators of the heat shock response signaling pathway - cell viability counter screen (AID 743209). Note: nearly all actives have a fitted effect of over 50% in size. The essentials:
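Viability of HSE-bla HeLa cells is measured with CellTiter-Glo in the wells already used for the reporter read. Compound exposure lasts 5 h at 37 C, and luminescence is read after 30 min at room temperature.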

Assay [6] can be described thus: qHTS assay for small molecule activators of the heat shock response signaling pathway (AID 743210; active = well fitted activation curve with a large enough effect in the signal ratio in the repeat runs, with a control signal flat, not every such curve was filed as active; the % refers to the signal ratio; note: series mostly up to about 63 µM). Summed up: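 Compound exposure lasted 5 h at 37 C in HeLa cells carrying a heat-shock-element-driven beta-lactamase reporter. Read-out: fluorescence intensity after 2.5 h room-temperature loading with LiveBLAzer B/G FRET substrate.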
A short description of assay [7]: qHTS assay to identify small molecule agonists of the peroxisome proliferator-activated receptor delta (PPARd) signaling pathway - cell viability counter screen (AID 743211). Note: nearly all actives have a fitted effect of over 55% in size. The essentials:
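PPARd-bla HEK293H cells (UAS-beta-lactamase reporter) were treated with compounds for 17 h at 37 C. Viability was then read in the same wells by CellTiter-Glo luminescence after 30 min at room temperature.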

Assay [8] in a line: qHTS assay to identify small molecule antagonists of the peroxisome proliferator-activated receptor delta (PPARd) signaling pathway - cell viability counter screen (AID 743213). Note: nearly all actives have a fitted effect of over 50% in size. The essentials: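 Viability counter-screen, qHTS format: PPARd-bla HEK293H, L165041 300 nM final, 17 h compound exposure at 37 C, CellTiter-Glo luminescence after 30 min RT.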
Assay [9] in a line: qHTS assay to identify small molecule agonists of the farnesoid-X-receptor (FXR) signaling pathway - cell viability counter screen (AID 743218). Note: nearly all actives have a fitted effect of over 45% in size. The essentials: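 Viability of FXR-bla HEK 293T cells is measured by ATP-based CellTiter-Glo luminescence following 16 h compound treatment at 37 C and a prior 2 h room-temperature beta-lactamase substrate step.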
Assay [10] is described as follows: qHTS assay to identify small molecule antagonists of the farnesoid-X-receptor (FXR) signaling pathway - cell viability counter screen (AID 743221; active = well fitted cell-killing curve with a large enough effect in the repeat runs, not every such curve was filed as active; note: nearly all actives have a fitted effect of over 50% in size). The essentials: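 FXR-UAS-bla HEK 293T cells were treated with test compounds plus chenodeoxycholic acid (50 uM final) for 16 h at 37 C. Cell viability in the same wells was then read as CellTiter-Glo luminescence after 30 min at room temperature.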

Assay [11] deals with Vitamin D3 receptor (Homo sapiens) (UniProt P11473). As to the kind of experiment: qHTS assay to identify small molecule agonists of the vitamin D receptor (VDR) signaling pathway (AID 743222; calls by dose curve). The essentials: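 Fluorescence from cleaved LiveBLAzer B/G FRET substrate served as readout. VDR-bla cells had been treated 16 h at 37C with test compounds in DMSO, following a 4 h settling period, and substrate was loaded for 2 h at RT.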
Sequence of Vitamin D3 receptor (Homo sapiens) (P11473 whole entry, looked up): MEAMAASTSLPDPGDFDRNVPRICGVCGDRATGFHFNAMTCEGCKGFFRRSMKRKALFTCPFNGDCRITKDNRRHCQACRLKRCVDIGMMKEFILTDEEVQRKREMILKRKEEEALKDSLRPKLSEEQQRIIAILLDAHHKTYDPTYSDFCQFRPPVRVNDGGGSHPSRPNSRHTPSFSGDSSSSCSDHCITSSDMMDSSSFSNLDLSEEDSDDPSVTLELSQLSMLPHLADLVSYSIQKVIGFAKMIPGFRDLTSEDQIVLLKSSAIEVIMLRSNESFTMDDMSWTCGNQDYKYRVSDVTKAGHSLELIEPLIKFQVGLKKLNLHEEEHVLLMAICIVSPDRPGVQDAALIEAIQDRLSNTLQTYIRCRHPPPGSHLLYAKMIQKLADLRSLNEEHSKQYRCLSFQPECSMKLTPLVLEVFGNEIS

The target is the same in assay [12]. As to the kind of experiment: qHTS assay to identify small molecule antagonists of the vitamin D receptor (VDR) signaling pathway (AID 743223; active = well fitted inhibition curve with a large enough effect in the signal ratio in the repeat runs, not every such curve was filed as active; the % refers to the signal ratio). The essentials:
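VDR-bla cells were plated, incubated 4 h at 37C, then given compound and 1alpha,25-dihydroxyvitamin D3 (3 nM final). After 16 h at 37C, LiveBLAzer B/G FRET substrate was added for 2 h at room temperature and fluorescence read.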

Assay [13] in a line: qHTS assay to identify small molecule agonists of the vitamin D receptor (VDR) signaling pathway - cell viability counter screen (AID 743224). Note: series mostly up to about 63 µM; nearly all actives have a fitted effect of over 50% in size. Summed up: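 Compounds were pin-transferred onto VDR-bla cells plated 4 h earlier; following 16 h incubation at 37C, cell viability was quantified by CellTiter-Glo luminescence after 30 min at room temperature.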
Assay [14] can be described thus: qHTS assay for small molecule agonists of the antioxidant response element (ARE) signaling pathway (AID 743202; active = well fitted activation curve with a large enough effect in the signal ratio in the repeat runs, not every such curve was filed as active; the % refers to the signal ratio; note: potency is the fitted concentration of half-maximal effect). Summed up:
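After 16 hours of compound treatment at 37 C, HepG2 cells with a stably integrated ARE-driven beta-lactamase reporter were loaded 2 hours at room temperature with LiveBLAzer B/G FRET substrate and fluorescence intensity measured.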

Assay [15] is described as follows: qHTS assay for small molecule agonists of the antioxidant response element (ARE) signaling pathway - cell viability counter screen (AID 743203; calls by dose curve; note: nearly all actives have a fitted effect of over 55% in size). The essentials: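 Viability counter screen: stably transfected ARE-bla HepG2 line, 16 hrs compound exposure at 37C/5% CO2, ATP-based CellTiter-Glo luminescence measured in the reporter wells.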
In assay [16] the target is Peroxisome proliferator-activated receptor delta (Homo sapiens) (UniProt Q03181). As to the kind of experiment: qHTS assay to identify small molecule agonists of the peroxisome proliferator-activated receptor delta (PPARd) signaling pathway (AID 743212; calls by dose curve). The essentials:
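Beta-lactamase reporter readout: a ratiometric FRET signal from the LiveBLAzer substrate after 2 h at room temperature. Compound exposure at 37 °C in PPARδ-bla HEK293H cells driven by an upstream activator sequence.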

For assay [17] the target is unchanged. Nature of the assay: qHTS assay to identify small molecule antagonists of the peroxisome proliferator-activated receptor delta (PPARd) signaling pathway (AID 743215; active = well fitted inhibition curve with a large enough effect in the signal ratio in the repeat runs, not every such curve was filed as active; the % refers to the signal ratio;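 note: cells stimulated with agonist L165041 at 300 nM final during compound exposure; series mostly up to about 62 µM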). The essentials: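 Plated HEK293H PPARd-bla cells rested 5 h at 37 C and 5% CO2. Compound, then agonist L165041 at 300 nM final, was added; 17 h at 37 C followed. Substrate loading, 2 h room temperature, fluorescence measured.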

For assay [18], the target named is Bile acid receptor (Homo sapiens) (UniProt Q96RI1). As to the kind of experiment: qHTS assay to identify small molecule antagonists of the farnesoid-X-receptor (FXR) signaling pathway (AID 743217; active = well fitted inhibition curve with a large enough effect in the signal ratio in the repeat runs, not every such curve was filed as active; the % refers to the signal ratio). The essentials:
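Screen of the Tox21 10K library in quantitative HTS format using FXR-UAS-bla HEK 293T reporter cells. Agonist chenodeoxycholic acid, 50 uM final, added with compounds; 16 h incubation at 37 °C; beta-lactamase FRET fluorescence measured.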

Assay [19] shares this target. As to the kind of experiment: qHTS assay to identify small molecule agonists of the farnesoid-X-receptor (FXR) signaling pathway (AID 743220; active = well fitted activation curve with a large enough effect in the signal ratio in the repeat runs, not every such curve was filed as active; the % refers to the signal ratio). Summed up:
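FXR-UAS-bla HEK 293T cells carrying a UAS-driven beta-lactamase reporter were plated for 5 h at 37C/5% CO2, then exposed to DMSO-dissolved Tox21 10K compounds for 16 h at 37C. A LiveBLAzer B/G FRET substrate was loaded for 2 h at room temperature before fluorescence reading.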

Assay [20] concerns the target Peroxisome proliferator-activated receptor gamma (Homo sapiens) (UniProt P37231). Nature of the assay: qHTS assay to identify small molecule antagonists of the peroxisome proliferator-activated receptor gamma (PPARg) signaling pathway (AID 743191; calls by dose curve; note: series mostly up to about 63 µM; nearly all actives have a fitted effect of over 30% in size). Summed up:
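Beta-lactamase reporter under UAS control in HEK293H PPARg-bla cells; compound treatment 17 h at 37C. Read-out: fluorescence intensity after 1 h room-temperature incubation with LiveBLAzer B/G FRET substrate.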

Records with an inconclusive call do not appear. Activity calls are given as the source filed them. Unless noted, calls come from the whole dose curve; as a rule, active = well fitted curve in the direction sought with a large enough effect in the repeat runs; inconclusive = weak or mixed curves; inactive = no such curve, though single readings can be large; an effect the other way counts as inactive or inconclusive.

Sequence of Bile acid receptor (Homo sapiens) (Q96RI1 whole entry, looked up): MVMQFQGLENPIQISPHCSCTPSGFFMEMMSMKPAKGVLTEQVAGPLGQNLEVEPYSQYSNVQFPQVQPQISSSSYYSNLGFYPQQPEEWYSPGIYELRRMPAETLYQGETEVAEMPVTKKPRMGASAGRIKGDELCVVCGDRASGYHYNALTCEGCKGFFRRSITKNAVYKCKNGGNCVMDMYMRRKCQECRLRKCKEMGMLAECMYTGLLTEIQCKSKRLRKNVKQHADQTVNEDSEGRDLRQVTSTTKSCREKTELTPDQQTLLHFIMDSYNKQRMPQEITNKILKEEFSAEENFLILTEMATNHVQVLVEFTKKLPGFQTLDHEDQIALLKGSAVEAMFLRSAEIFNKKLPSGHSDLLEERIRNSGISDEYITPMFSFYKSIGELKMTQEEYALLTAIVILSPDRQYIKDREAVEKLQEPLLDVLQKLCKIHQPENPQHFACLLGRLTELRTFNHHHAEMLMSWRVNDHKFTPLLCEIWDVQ
Sequence of Aryl hydrocarbon receptor (Homo sapiens) (P35869 whole entry, looked up): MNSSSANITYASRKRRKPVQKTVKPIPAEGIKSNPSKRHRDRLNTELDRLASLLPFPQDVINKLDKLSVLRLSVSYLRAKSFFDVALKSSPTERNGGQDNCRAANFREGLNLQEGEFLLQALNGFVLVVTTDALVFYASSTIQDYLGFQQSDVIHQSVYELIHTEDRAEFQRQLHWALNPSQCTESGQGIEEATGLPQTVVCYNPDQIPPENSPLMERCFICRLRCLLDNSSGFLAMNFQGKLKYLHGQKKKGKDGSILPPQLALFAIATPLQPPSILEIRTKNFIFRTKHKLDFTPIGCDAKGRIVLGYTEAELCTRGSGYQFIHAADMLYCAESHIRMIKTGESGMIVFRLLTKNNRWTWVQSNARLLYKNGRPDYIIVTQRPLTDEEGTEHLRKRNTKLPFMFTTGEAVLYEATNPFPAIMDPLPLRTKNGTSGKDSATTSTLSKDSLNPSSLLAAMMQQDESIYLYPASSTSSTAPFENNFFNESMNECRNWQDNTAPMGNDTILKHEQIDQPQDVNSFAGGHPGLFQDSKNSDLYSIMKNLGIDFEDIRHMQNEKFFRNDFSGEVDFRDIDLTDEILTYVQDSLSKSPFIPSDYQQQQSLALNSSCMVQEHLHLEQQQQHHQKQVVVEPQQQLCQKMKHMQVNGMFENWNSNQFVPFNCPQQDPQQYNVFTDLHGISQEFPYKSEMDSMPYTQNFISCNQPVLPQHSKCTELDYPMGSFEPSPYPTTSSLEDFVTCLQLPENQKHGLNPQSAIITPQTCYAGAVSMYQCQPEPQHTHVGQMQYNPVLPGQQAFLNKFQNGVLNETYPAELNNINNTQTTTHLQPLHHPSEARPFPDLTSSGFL
Sequence of Peroxisome proliferator-activated receptor delta (Homo sapiens) (Q03181 whole entry, looked up): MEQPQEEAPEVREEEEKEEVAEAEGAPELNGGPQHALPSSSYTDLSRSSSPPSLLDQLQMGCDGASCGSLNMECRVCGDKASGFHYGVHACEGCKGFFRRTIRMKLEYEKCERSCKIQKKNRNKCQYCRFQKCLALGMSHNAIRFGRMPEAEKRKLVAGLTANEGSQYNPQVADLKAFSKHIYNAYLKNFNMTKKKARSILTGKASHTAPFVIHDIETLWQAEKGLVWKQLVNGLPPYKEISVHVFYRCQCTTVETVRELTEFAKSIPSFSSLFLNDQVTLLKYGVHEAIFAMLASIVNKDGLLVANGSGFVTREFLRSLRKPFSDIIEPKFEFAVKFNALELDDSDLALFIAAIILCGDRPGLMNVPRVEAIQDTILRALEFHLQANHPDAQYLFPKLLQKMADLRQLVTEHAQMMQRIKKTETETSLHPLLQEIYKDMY

For `CCN(Cc1ccc(Cl)nc1)/C(=C/[N+](=O)[O-])NC`, the Potency entry in [1], in assay [4], in [5], in assay [7], in [9] and in assay [13] was “inactive” each time. Also, the outcome in assay [2], in assay [3], in assay [6], in assay [8], in assay [10] and in assay [11] was inactive. Moreover, the result in [12] was inactive.

Turning to `CCOC(=O)CP(=O)(OCC)OCC`, the Potency result in assay [1], in [4], in assay [14], in assay [15], in assay [5] and in [7] was “inactive” each time. The Potency entry in assay [18], in assay [9] and in [13] was “inactive” each time. The outcome in assay [2], in assay [6], in [16], in [8], in [17] and in [19] was inactive. In addition, the compound was called inactive in assay [10].

Take `O=[N+]([O-])c1ccc(CBr)cc1`: the Potency result in assay [1], in assay [4], in [5], in assay [7], in [9] and in [13] was “inactive” each time. Besides, the call in [2], in [3], in [6] and in assay [10] was inactive.

`Nc1cc2c3c(c1)C(c1ccccc1)=N[C@@H](NC(=O)c1cccnc1)C(=O)N3CC2`: the Potency entry in assay [1], in assay [20], in assay [14], in [15], in [5] and in [7] was “inactive” in each case. The Potency entry in assay [9] and in assay [13] was “inactive” in each case. In addition, the result in assay [2], in [6], in assay [8], in assay [17], in assay [10] and in assay [11] was inactive.

On to `CC(C)COP(=O)(OCC(C)C)OCC(C)C`, for which the Potency entry in [1], in assay [20], in assay [4], in assay [14], in [15] and in [5] was “inactive” each time. Also, the Potency result in assay [7], in [18], in assay [9] and in [13] was “inactive” throughout. Further, the compound was called inactive in assay [2], in [6], in [16], in assay [8], in assay [17] and in assay [19]. The result in assay [10] and in assay [11] was inactive.

As to `COC(=O)C1=CCCN(C)C1`, the Potency entry in assay [1], in assay [4], in [14], in [5], in assay [7] and in assay [18] was “inactive” in each case. Further, the Potency result in assay [9] and in assay [13] was “inactive” in each case. The result in assay [2], in assay [6], in assay [16], in assay [8], in assay [19] and in assay [10] was inactive. Besides, the call in assay [11] and in [12] was inactive.

As to `ClC(Br)Br`, the Potency entry in assay [1], in [20], in assay [14], in [5], in assay [7] and in assay [18] was “inactive” throughout. Moreover, the Potency entry in assay [9] and in [13] was “inactive” throughout. The compound was classed as inactive in assay [2], in [6], in assay [16], in [8], in assay [17] and in assay [19]. Further, the call in [10] was inactive.

With `COc1cc2c(cc1OC)[C@@]13CCN4CC5=CCO[C@H]6CC(=O)N2[C@H]1[C@H]6[C@H]5C[C@H]43`, the Potency entry in [1], in assay [20], in assay [15], in [5], in assay [7] and in assay [9] was “inactive” in each case. The Potency result in [13] was “inactive”. For the same compound, the outcome in [2], in assay [6], in [8], in assay [10] and in assay [12] was inactive.

For `O=C(Nc1ccccc1)c1ccccc1I`, the Potency is 48.6 µM (active) in assay [1] and 21.7 µM (active) in assay [14]. Besides, the result in assay [2], in assay [6], in assay [8] and in [10] was inactive. The Potency entry in assay [4], in assay [15], in assay [5], in [7], in assay [9] and in [13] was “inactive” each time.

For `C[C@]12CC[C@H]3[C@@H](CC=C4C[C@@H](O)CC[C@@]43C)[C@@H]1CC[C@@H]2O`, the Potency entry in assay [1], in [4], in assay [14], in assay [15], in assay [5] and in [7] was “inactive” in each case. For the same compound, the Potency entry in assay [9] and in assay [13] was “inactive” each time. Also, the result in [2], in [8], in [10] and in assay [12] was inactive.
